Screening results as filed in PubChem BioAssay.
Wnt act = activators of Wnt/beta-catenin signaling | Wnt/beta-catenin reporter cell assay, activator, plate reader | activation, % at 9.35 µM | 300,000 tested, 1.2% active | AID 743398; in the data active means activation above about 30%, passing the limit was not always enough; inconclusive means no clear call, values can overlap the other calls;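 further: 0% = neutral control wells and 100% = positive control wells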
C2C12 statin = protects C2C12 myotubes from simvastatin toxicity | ATP luminescence, 48 h; scaled: DMSO 0, geranylgeraniol control 100 | rescue of ATP level, % at 7.49 µM | 330,000 tested, 0.78% active;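 active means mean ATP rescue above about 67%, or every replicate alone reaching that limit, limit read from the data, passing the limit was not always enough; inconclusive means no clear call, values can overlap the other calls; inactive means mean under the limit and some replicate under it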;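 further: myotubes were challenged with 10 µM simvastatin during compound exposure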
MITF act = MITF TRPM1 promoter activation in melanoma cells; SK-MEL-5 TRPM1-promoter luciferase, 24 h; % of positive control, neutral wells = 0; activation, % at 12.5 µM; 300,000 tested, 0.75% active;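 active means mean activation of at least 80% with every replicate also reaching 80%; inconclusive means mean reaches 80% but some replicate falls short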;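 further: 0% = neutral control wells and 100% = parthenolide positive control wells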
GAA850 FXN act = increases GAA850 frataxin promoter reporter activity; HEK293 lucGAA850 FXN promoter luciferase reporter, 24 h; percent of 10 µM SAHA response; activation, % at 6 µM; 360,000 tested, 0.56% active;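 active means activation above the average of all compounds screened plus 3 SD, cutoff fixed separately per campaign, cut at about 7.5% in these data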;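 further: 0% = DMSO wells and 100% = 10 µM SAHA wells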
esBAF inh = blocks esBAF chromatin remodeling in mouse ES cells | Bmi1-luciferase knock-in reporter, 24 h; 100% = twice the neutral-well signal | reporter increase, % at 12.5 µM | 350,000 tested, 2% active | AID 602393; in the data active means activation above about 40%; inconclusive means no clear call, values can overlap the other calls;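 further: 0% = median of the plate's neutral control wells and 100% = double that signal; a rise in the Bmi1 reporter signal indicates esBAF inhibition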
* = called active by the depositor; u = inconclusive; x = no result shown. This is a sample that favours compounds with a hit; in the whole collection about 3.3% have one here.

SMILES | Wnt act | C2C12 statin | MITF act | GAA850 FXN act | esBAF inh
O=C(CCn1cnc2ccccc21)N/N=C/c1ccccc1O | 10 | 7 | 20 | 0 | 52*
O=C(NC(=S)NC1CCN(Cc2ccccc2)CC1)c1ccc(F)cc1 | 1 | -5 | -13 | 1 | 1
C[C@@H]1CCCCO[C@H](CN(C)C(=O)C2CCCCC2)[C@@H](C)CN([C@@H](C)CO)C(=O)c2cc(NS(=O)(=O)c3cn(C)cn3)ccc2O1 | x | x | x | x | -1
CNC[C@H]1OCCCC[C@@H](C)Oc2ccc(NS(=O)(=O)c3ccc(OC)cc3)cc2C(=O)N([C@@H](C)CO)C[C@@H]1C | x | 15 | x | x | -2
CO[C@H]1CN(C)C(=O)c2ccc(NC(=O)C3CCC3)cc2OC[C@@H](C)N(Cc2ccncc2)C[C@H]1C | x | -33 | x | x | 4
CO[C@@H]1CN(C)C(=O)c2ccc(NC(=O)C3CC3)cc2OC[C@@H](C)N(CC2CCOCC2)C[C@@H]1C | x | 1 | x | x | 0
Clc1ccc(CONc2ncnc3nonc23)c(Cl)c1 | 11 | -20 | 50 | 5 | 53*
C[C@@H]1CN([C@@H](C)CO)C(=O)Cc2cc(NS(=O)(=O)c3ccc(F)cc3)ccc2O[C@@H]1CN(C)C(=O)Nc1cccc2ccccc12 | x | 34 | x | x | -1
CCCNC(=O)N(C)C[C@@H]1Oc2cc(C3=CCCCC3)ccc2S(=O)(=O)N([C@H](C)CO)C[C@H]1C | x | -32 | x | x | -3
CCC(=O)N1C[C@@H](C)[C@H](OC)CN(C)C(=O)c2cc(NC(=O)NC(C)C)ccc2OC[C@H]1C | x | 15 | x | x | 0
O=C(Nc1ccc2c(c1)CCC2)Nc1ccccc1F | 27 | -7 | 108* | 2 | 5
Cc1ccc(S(=O)(=O)N(C)C[C@@H]2Oc3ncc(-c4ccc(F)cc4)cc3C(=O)N([C@H](C)CO)C[C@@H]2C)cc1 | x | 12 | x | x | 3
CCOC(=O)c1cnc2c(ccc3ccccc32)c1N | 10 | -22 | x | 6 | 45*
Cc1cc(CN(C)C(=O)c2ccc3nc(Cc4ccccc4F)oc3c2)on1 | 18 | x | 98* | 3 | x
Cc1cccc(CNC(=O)c2ccc3nc(Cc4ccccc4F)oc3c2)n1 | 23 | -11 | u | 3 | -1
C[C@H](CO)N1C[C@H](C)[C@@H](CN(C)C(=O)c2cccc(F)c2)Oc2cc(-c3cccc(F)c3)ccc2S1(=O)=O | x | -38 | x | x | -4
O=C(/C=C/Nc1ccc(F)cc1)c1ccc(Br)cc1 | 61* | x | 47 | 6 | x
CCOCC(=O)Nc1nc2ccc(OCC)cc2s1 | 46* | 3 | 33 | 3 | 7
Cc1cc(-c2ccccc2)nc(-c2ccccc2)c1C | -1 | 6 | 8 | 0 | -7
COCC(=O)N[C@@H]1C=C[C@H](CC(=O)NCc2ccccc2OC)O[C@@H]1CO | x | 2 | x | x | -1
CCCC#Cc1ccc2c(c1)O[C@H](CN(C)C(=O)c1ccccc1)[C@H](C)CN([C@H](C)CO)S2(=O)=O | x | -28 | x | x | 2
Cn1c2c(c(=O)n(C)c1=O)CN(Cc1ccc(F)cc1)CN2 | x | 13 | -4 | 0 | -8
CC(=O)N(C)C[C@@H]1Oc2ncc(C#Cc3ccccn3)cc2C(=O)N([C@@H](C)CO)C[C@H]1C | x | -3 | x | x | -12
O=S(=O)(N[C@@H]1CC[C@@H](CCn2cc(C3(O)CCCC3)nn2)O[C@H]1CO)c1ccc(Cl)cc1 | x | 31 | x | x | -2
COc1cc(OC)cc(C(=O)NCC(=O)Nc2ccc(C)c(Cl)c2)c1 | 46* | 0 | 11 | -1 | 0
SMILES | Wnt act | C2C12 statin | MITF act | GAA850 FXN act | esBAF inh
O/N=C/c1ccc2ccccc2n1 | 36* | x | x | 0 | x
CCn1cnc2cc(NC(=O)c3cccs3)ccc21 | 15 | 0 | 95* | 5 | 23
N/C(=N\OC(=O)c1ccc2c(c1)OCO2)c1cccnc1 | 62* | x | 77 | 4 | x
COc1ccc(NC(=O)c2ccc3c(c2)N(C)CCS3)cc1 | 53* | 11 | x | 2 | 85*
Cc1cc(C(=O)Nc2cccc3cccnc23)ccc1[N+](=O)[O-] | 8 | 27 | 5 | 3 | 49*
Nc1ccc(Oc2cc(N)cc(Oc3ccccc3)c2)cc1 | u | 28 | 87* | 4 | 3
CSc1ccccc1OCc1cc(C(=O)N(C)Cc2ccc3nsnc3c2)no1 | 35* | 3 | 78 | 5 | 28
CC(Cc1cccnc1)NC(=O)c1cc(COc2c(F)cccc2F)on1 (stereo not given) | 1 | x | -2 | 2 | x
COc1ccc(NC(=O)N(C)C[C@@H]2Oc3ccc(NC(=O)NC(C)C)cc3CC(=O)N([C@@H](C)CO)C[C@H]2C)cc1 | x | -8 | x | x | 2
CCOc1ccc(/C=N/Nc2ccccn2)cc1OC | 14 | x | 58 | 6 | x
O=C(NCCc1ccccc1)c1nccc2ccccc12 | 29 | 4 | 81* | 2 | 80*
CC(=O)N1N=C(c2ccccc2)CC1c1cn(C)c2ccccc12 (stereo not given) | 90* | -1 | -7 | 5 | 32
O=C(C[C@@H]1C=C[C@@H](NC(=O)Nc2ccccc2F)[C@H](CO)O1)NCc1ccc(F)cc1 | x | 4 | x | x | -7
C[C@@H]1CCCCO[C@@H](CN(C)C(=O)c2ccncc2)[C@H](C)CN([C@H](C)CO)C(=O)c2cc(NS(=O)(=O)c3ccc(F)cc3)ccc2O1 | x | x | x | x | 7
CCc1ccc2c(COC(=O)c3n[nH]c4ccccc34)cc(=O)oc2c1 | x | 1 | x | -1 | 77*
Fc1ccc(F)c(NC(=S)NCCc2ccccc2)c1 | 9 | -10 | 12 | 0 | 6
Cc1ccc(C(=O)NC(C)CCc2ccccc2)cc1S(=O)(=O)N1CCOCC1 (stereo not given) | -3 | -4 | -17 | -1 | 12
COC(=O)c1ccc2nc(C)cc(Nc3ccc(N(C)C)cc3)c2c1 | 1 | -1 | 4 | 2 | 0
CC(C)Cn1cnc2c(SCc3ccccc3Cl)nc(N)nc21 | 1 | -6 | 26 | 5 | 55*
Cn1ccnc1C(O)c1cccc(OCc2ccccc2)c1 (stereo not given) | 0 | -15 | x | 1 | 0
N/C(=N\OC(=O)c1ccc(F)cc1)c1cccc([N+](=O)[O-])c1 | 16 | 2 | 87* | 3 | 32
C[C@H](CO)N1C[C@H](C)[C@@H](CN(C)Cc2ccc(-c3ccccc3)cc2)Oc2ccc(NC(=O)c3ccncc3)cc2CC1=O | x | 124* | x | x | -1
O=C(C[C@H]1C[C@@H]2c3cc(NC(=O)c4cccnc4)ccc3O[C@@H]2[C@@H](CO)O1)NCC(F)(F)F | x | -3 | x | x | -3
Cc1c(C(=O)Nc2ccc3c(c2)OCCO3)cnn1C | 9 | -1 | -6 | -8 | -40
CC(C)c1ccc2[nH]c3c(c2c1)[C@@H]1CCN2C(=O)CCC[C@H](C3)[C@H]12 | 15 | 9 | 58 | 3 | 81*
SMILES | Wnt act | C2C12 statin | MITF act | GAA850 FXN act | esBAF inh
Cc1noc(C)c1S(=O)(=O)N(C)C[C@@H]1OCCCC[C@H](C)Oc2ccc(NC(=O)Nc3ccc(F)cc3)cc2C(=O)N([C@H](C)CO)C[C@H]1C | x | x | x | x | 4
O=C(Cn1cnc2c(oc3ccccc32)c1=O)c1ccccc1 | 49* | 0 | x | 1 | 70*
CCc1cc(/C(Cc2ccc3ccccc3n2)=N\O)c(O)cc1O | -6 | 21 | -8 | -1 | 50*
Cc1cccc(-c2nnc(-c3cccc4ccccc34)o2)c1 | 51* | -3 | 13 | 6 | 39
Cc1ccc(S(=O)(=O)N[C@@H]2C=C[C@H](CC(=O)NCc3ccccc3F)O[C@H]2CO)cc1 | x | -1 | x | x | 4
COc1ccc(-n2nc(C(=O)NCC(=O)N3CCN(c4ccccn4)CC3)c3ccccc3c2=O)cc1Cl | 2 | x | 29 | 0 | x
C[C@H](CO)N1C[C@H](C)[C@H](CN(C)C(=O)Nc2ccccc2)Oc2ccc(NC(=O)Nc3cccc4ccccc34)cc2CC1=O | x | -2 | x | x | -2
COc1ccc(-c2nnc(-c3ccc(F)cc3)o2)cc1 | 36* | 0 | 78 | 3 | 13
